PubChem BioAssay (Tox21)
“And” between values parts separate entries of the source, which are not always exact repeats. Equal values may be shown once. Results filed as inconclusive are left out. The source made the active and inactive calls. Calls come from the whole dose curve; as a rule, active = well fitted inhibition curve with a large enough effect in the repeat runs; inconclusive = weak or mixed curves, or effect the other way; inactive = no such curve, though single readings can be large or run the other way.

target: Nuclear receptor ROR-gamma (Homo sapiens) (UniProt P51449); test: qHTS assay to identify small molecule antagonists of the retinoid-related orphan receptor gamma (ROR-gamma) signaling pathway (AID 1159521; note: nearly all actives have a fitted effect of over 50% in size; for activity change, negative = inhibition: top concentration of the series differs between compounds); conditions: Tet-on RORgamma CHO cells, RORE-luciferase, 16 h; series mostly up to 92.4 µM; activity change, negative = inhibition: at the top concentration
Source text: U.S. Tox21 Program National Center for Advancing Translational Sciences [NCATS] NIH Chemical Genomics Center [NCGC] U.S. Environmental Protection Agency [EPA] National Institutes of Environmental Health Sciences [NIEHS] National Toxicology Program [NTP] U.S. Food and Drug Administration [FDA] Tox21 Assay Overview: Nuclear steroid hormone receptors are involved in many biological processes including inflammatory responses, cell proliferation, and apoptosis. Environmental factors or compounds disrupting these nuclear receptor pathways and gene expression may promote susceptibility to immunotoxicants and autoimmune diseases. One important group of these expression factors are the retinoid-related orphan receptors. To assess compounds that may interfere with the retinoid-related orphan receptor gamma (ROR-gamma) transcription factor, a cell-based luciferase assay was used. The CHO cell-based assay utilizes a TET-inducible ROR expression factor and ROR response element-LUC reporter gene. Reporter gene activity was induced using Doxycycline Hyclate and measured after 16 hr incubation. Tet-on ROR gamma CHO cells were used to screen against the Tox21 10K compound library for ROR gamma antagonists by quantification of decreased reporter gene activity in terms of decreased luminescence.
Tox21 Assay Protocol Summary: Tet-on ROR gamma CHO cells were dispensed at 1,000 cells in 4 uL of culture medium per well into white wall/solid bottom 1536-well plates using a Multidrop Combi (Thermo Scientific, Waltham, MA) dispenser. Following incubation at 37 C and 5% CO2 for 4 hr, 23 nL of compounds dissolved in DMSO, positive controls or DMSO only were transferred by a Pintool station (Kalypsys, San Diego, CA) and after 2 hr incubation at 37 C, one ul of 1 uM (final concentration) of Doxycycline Hyclate was added to all the wells by using a Flying Reagent Dispenser (FRD) (Aurora Discovery, San Diego, CA). After 16 hr incubation at 37 C and 5% CO2, 5 uL of ONE-Glo reagent (Promega Corporation, Madison, WI) was added to each assay plate using FRD. After 30 min incubation at room temperature, luminescence was quantified on a ViewLux plate reader (Perkin Elmer, Waltham, MA).
% is set by controls: 0 for no effect and ±100 for the full control effect; potency is the fitted concentration of half-maximal effect.

SMILES | activity change, negative = inhibition | Potency
Cc1ccc2cc3c(ccc4ccccc43)c3c2c1CC3 | 46.1% [at 42.5 µM] (inactive) | 
N#CC(C#N)=NNc1cccc(Cl)c1 |  | 0.486 µM (active)
O=C(N[C@H]1N=C(c2ccccc2F)c2cccc3c2N(CC3)C1=O)c1cc2ccccc2[nH]1 | -1.04% [at 42.5 µM] (inactive) | 
O=C(NC(=O)c1ccccc1Cl)Nc1ccc(OC(F)(F)F)cc1 | 15% (inactive) | 
CN1C(=O)[C@@H](NC(=O)c2cc3ccccc3[nH]2)N=C(c2ccccc2)c2ccccc21 | -5.36% [at 42.5 µM] (inactive) | 
COP(=O)(OC)O/C(=C\Cl)c1cc(Cl)c(Cl)cc1Cl |  | 38.6 µM (active)
CC1=C2C[C@H]3[C@@H](CC=C4C[C@@H](O)CC[C@@]43C)[C@@H]2CC[C@]12O[C@@H]1C[C@H](C)CN[C@H]1[C@H]2C |  | 8.41 µM (active)
CC(=O)[O][Sn]([c]1ccccc1)([c]1ccccc1)[c]1ccccc1 |  | 0.0243 µM (active)
COP(=O)(OC)Oc1ccc([N+](=O)[O-])cc1 | -9.25% (inactive) | 
Nc1c(Cl)c(Cl)c(Cl)c(Cl)c1Cl | 27.9% (inactive) | 
Clc1ccc(C(c2ccc(Cl)cc2)C(Cl)Cl)cc1 |  | 55.4 µM (active) and 54.5 µM (active)
CCOC(=O)Cc1ccccc1 | -5.9% (inactive) | 
CSC(=O)c1c(C(F)F)nc(C(F)(F)F)c(C(=O)SC)c1CC(C)C |  | 54.2 µM (active)
c1ccc(Nc2ccc(Nc3ccccc3)cc2)cc1 | -28.6% (inactive) | 
N#Cc1c2ccccc2cc2ccccc12 | 0.596% (inactive) | 
O=C1C(Cl)=C(Cl)C(=O)C(Cl)=C1Cl |  | 12.1 µM (active) and 30.6 µM (active)
Cc1nn(-c2cc(NS(C)(=O)=O)c(Cl)cc2Cl)c(=O)n1C(F)F | 0.539% (inactive) | 
CN | 6.56% (inactive) | 
CO/N=C(/C1=NOCCO1)c1ccccc1Oc1ncnc(Oc2ccccc2Cl)c1F |  | 0.968 µM (active)
CCN(CC)Cc1nccn1-c1ccc([N+](=O)[O-])cc1C(=O)c1ccccc1Cl | -0.722% [at 42.5 µM] (inactive) | 

SMILES | activity change, negative = inhibition | Potency
NC1CCC(CC2CCC(N)CC2)CC1 (stereo not given) | -6.36% (inactive) | 
CCCCc1ccccc1 | 2.91% (inactive) | 
N#Cc1sc2c(=O)c3ccccc3c(=O)c=2sc1C#N |  | 13.7 µM (active)
Cc1ccc(C)c2ccccc12 | 5.31% (inactive) | 
COP(=S)(OC)Oc1ccc([N+](=O)[O-])c(C)c1 | -13% (inactive) | 
CCC(C)Nc1c([N+](=O)[O-])cc(C(C)(C)C)cc1[N+](=O)[O-] (stereo not given) | -0.894% (inactive) | 
CCC[CH2][Sn]([CH2]CCC)([CH2]CCC)[O][Sn]([CH2]CCC)([CH2]CCC)[CH2]CCC |  | 0.168 µM (active)
COc1cnc(OC)n2nc(NS(=O)(=O)c3c(OCC(F)F)cccc3C(F)(F)F)nc12 | -8.69% (inactive) | 
CCC(C)c1cccc(C(C)CC)c1O (stereo not given) | -6.1% (inactive) | 
CCO/N=C(\CC)C1=C(O)CC(c2c(C)cc(C)cc2C)CC1=O (stereo not given) | -10.4% (inactive) | 
C[C@]12C/C(=C/O)C(=O)C[C@@H]1CC[C@@H]1[C@@H]2CC[C@@]2(C)[C@H]1CC[C@]2(C)O |  | 30.9 µM (active) and 29.8 µM (active)
BrCCCBr | -5.88% (inactive) | 
ClSC(Cl)(Cl)Cl | -8.94% (inactive) | 
C=Cc1cccc(CCl)c1 | 0.0874% [at 240 µM] (inactive) | 
CCCCCCCc1ccc(O)cc1 | 8.1% (inactive) | 
CC1CCCC1 | -12.5% (inactive) | 
CCOP(=S)(OCC)SC(CCl)N1C(=O)c2ccccc2C1=O (stereo not given) | -14.1% (inactive) | 
CCOP(=S)(OCC)Oc1cc(C)nc(N(CC)CC)n1 | -25.4% (inactive) | 
CCNS(=O)(=O)C(F)(F)C(F)(F)C(F)(F)C(F)(F)C(F)(F)C(F)(F)C(F)(F)C(F)(F)F | -24.3% (inactive) | 
CCC[CH2][Sn]([CH2]CCC)([CH2]CCC)[CH2]CCC |  | 6.11 µM (active)
